Experimental data as given in PubChem BioAssay AID1347414 (National Center for Advancing Translational Sciences (NCATS), 2020).
Inconclusive results are not listed. A number with no mark means an inactive call. The source made the active and inactive calls. Calls follow the shape of the dose curve; as a rule, active = well fitted inhibition curve with a large enough effect; inconclusive = small, poorly fitted or top-dose-only effect; inactive = no such curve, though single readings can be large or run the other way.

Assay: qHTS to identify inhibitors of the type 1 interferon - major histocompatibility complex class I in skeletal muscle: Secondary screen by immunofluorescence; also: nearly all actives have a fitted effect of over 70% in size;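 as to activity change, negative = inhibition: digitonin at 100 µM served as the cytotoxic control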
Details: C25cl48 myoblasts, IFN-b induced HLA-ABC immunofluorescence, 24 h; series mostly up to 49.8 µM; activity change, negative = inhibition: at the top concentration
Outline: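 HLA-ABC immunofluorescence, with nuclear and cell-body stains, was quantified by laser scanning cytometry. Read-out followed 24 h of IFN-beta (4.0 ng/ml) stimulation of C25cl48 human myoblasts with compounds titrated 1:3 over 11 points from 50 uM, with ruxolitinib as inhibitor control.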
% is scaled to controls: 0 for no effect and ±100 for the full control effect; potency is read from the fitted curve at half-maximal effect.

SMILES | Potency | activity change, negative = inhibition [%]
Cc1[nH]c2ccccc2c1CCNCc1ccc(/C=C/C(=O)NO)cc1 | 22.9 nM (active) | 
O=C1NCCc2[nH]c(-c3ccncc3)cc21 | 2570 nM (active) | 
CC(C)CC(=O)Nc1n[nH]c2c1CN(C(=O)C1CCN(C)CC1)C2(C)C | 230 nM (active) | 
O=C1CN2Cc3c(ccc(Cl)c3Cl)N=C2N1 |  | 7.02
C/C=C1\NC(=O)[C@H]2CSSCCC=C[C@H](CC(=O)N[C@H](C(C)C)C(=O)N2)OC(=O)[C@H](C(C)C)NC1=O | 5.8 nM (active) | 
CC(C)C[C@H](NC(=O)CNC(=O)c1cc(Cl)ccc1Cl)B1OC(=O)CC(CC(=O)O)(C(=O)O)O1 (stereo partly specified) | 814 nM (active) | 
O=C(NC1CCNCC1)c1[nH]ncc1NC(=O)c1c(Cl)cccc1Cl | 258 nM (active) | 
CC(C)(C)c1nc2c3cc[nH]c(=O)c3c3cc(F)ccc3c2[nH]1 | 514 nM (active) | 
C[C@H](NC(=O)/C(C#N)=C/c1cccc(Br)n1)c1ccccc1 | 20500 nM (active) | 
Cc1cc(Nc2nc(N[C@@H](C)c3ncc(F)cn3)ncc2Cl)n[nH]1 | 647 nM (active) | 
O=C(CCCCCCC(=O)Nc1ccccc1)NO | 914 nM (active) | 
Cc1ccc(C(N)=O)cc1Nc1nccc(-c2cn(C(C)C)c3cnccc23)n1 | 3330 nM (active) | 
CC(=O)NCC(=O)N1[C@@H]2CC[C@H]1c1ccc(Nc3ncc(C(F)(F)F)c(NC4CCC4)n3)cc12 | 14500 nM (active) | 
CCN(CC)Cc1ccc2cc(COC(=O)Nc3ccc(C(=O)NO)cc3)ccc2c1 | 258 nM (active) | 
CO[C@H]1C(=O)[C@]2(C)[C@@H](OC)C[C@H]3OC[C@@]3(OC(C)=O)[C@H]2[C@H](OC(=O)c2ccccc2)[C@]2(O)C[C@H](OC(=O)[C@H](O)[C@@H](NC(=O)OC(C)(C)C)c3ccccc3)C(C)=C1C2(C)C |  | 2.93
COC(=O)C[C@](O)(CCCC(C)(C)O)C(=O)O[C@@H]1C(OC)=C[C@]23CCCN2CCc2cc4c(cc2[C@H]13)OCO4 | 28.9 nM (active) | 
O=C1NC(=O)[C@@H](c2c[nH]c3ccccc23)[C@H]1c1cn2c3c(cccc13)CCC2 |  | 17.3
Cc1cc(O)c(-c2ccc([C@@H](C)CN(C)C)cc2)c2c1[nH]c(=O)c1sccc12 | 81.4 nM (active) | 

SMILES | Potency | activity change, negative = inhibition [%]
COc1ccc(F)c(F)c1C(=O)c1cnc(NC2CCN(S(C)(=O)=O)CC2)nc1N | 914 nM (active) | 
COc1cc(Nc2ncc(F)c(Nc3ccc4c(n3)NC(=O)C(C)(C)O4)n2)cc(OC)c1OC |  | 0.596
NC(=O)c1cnc2[nH]ccc2c1NC1C2CC3C[C@H]1CC(O)(C3)C2 (stereo partly specified) | 458 nM (active) | 
CC(C)c1cc(CNc2nc(Nc3cc(C4CC4)[nH]n3)cc(N3CCN(C)CC3)n2)on1 | 4580 nM (active) | 
C[C@H]1C[C@@H]2[C@H]([C@@H](O)C[C@@]3(C)[C@H]2CC[C@]3(O)C(=O)CO)[C@@]2(C)C=CC(=O)C=C12 |  | -26.3
CC[C@@]1(O)C(=O)OCc2c1cc1n(c2=O)Cc2cc3c(CN(C)C)c(O)ccc3nc2-1 | 7260 nM (active) | 
C1=C/COCc2cc(ccc2OCCN2CCCC2)Nc2nccc(n2)-c2cccc(c2)COC/1 | 1290 nM (active) | 
CC[C@@]1(O)C(=O)OCc2c1cc1n(c2=O)Cc2c-1nc1ccccc1c2/C=N/OC(C)(C)C | 3240 nM (active) | 
CC(=O)c1ccc2c(c1)c1cc(C(C)=O)ccc1n2CCNC(C)C | 647 nM (active) | 
COc1cccc2c1C(=O)c1c(O)c3c(c(O)c1C2=O)C[C@@](O)(/C(CO)=N/NC(=O)CCCCCN1C(=O)C=CC1=O)C[C@@H]3O[C@H]1C[C@H](N)[C@H](O)[C@H](C)O1 | 1020 nM (active) | 
CNC(=O)c1cc(Oc2ccc(NC(=O)Nc3cc(C(C)(C)C)nn3-c3ccc4ncccc4c3)c(F)c2)ccn1 | 1820 nM (active) | 
Cn1cc(-c2ccc(-c3cncc(Cl)c3N3CCC4(CCNC4=O)CC3)cc2)cn1 |  | -43.2
CN1CCN(C(=O)c2ccc3cc(CCNc4ncnc5ccc(C#N)cc45)ccc3c2)CC1 |  | -21.6
CN1CC[C@H](c2c(O)cc(O)c3c(=O)cc(-c4ccccc4Cl)oc23)[C@H](O)C1 | 102 nM (active) | 
COc1nnc2ccc(N3CCC(c4ccc(OCCN5CCN(C)C(=O)[C@H]5C)cc4)CC3)nn12 | 14.5 nM (active) | 
COc1cccc2c1C(=O)c1c(O)c3c(c(O)c1C2=O)C[C@@](O)(C(C)=O)C[C@@H]3O[C@H]1C[C@H](N)[C@H](O)[C@H](C)O1 | 458 nM (active) | 
CC(=O)Nc1ccc([C@H](C)C(=O)Nc2ncc(C(C)C)s2)cc1 | 1620 nM (active) | 
CC[C@]1(O)C[C@H]2CN(CCc3c([nH]c4ccccc34)[C@@](C(=O)OC)(c3cc4c(cc3OC)N(C=O)[C@H]3[C@@](O)(C(=O)OC)[C@H](OC(C)=O)[C@]5(CC)C=CCN6CC[C@]43[C@@H]65)C2)C1 |  | 3.61
